According to PubChem BioAssay (NCATS):
Inconclusive results are not listed. Entries that show only a call come without a potency. The source made the active and inactive calls. The call rests on the fitted dose curve; in most records, active means well fitted curve in the direction sought with a large enough effect; inconclusive means small, poorly fitted or top-dose-only effect, or another doubt; inactive means no such curve, though single readings can be large; an effect the other way counts as inactive or inconclusive.

What was measured:
[1] = qHTS of pediatric cancer cell lines to identify multiple opportunities for drug repurposing: Primary screen for BT-12 cells (AID 1347101); further: nearly all actives have a fitted effect of over 25% in size; further: potency means the concentration at half of the fitted maximal effect
Method in brief: (§1)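 Cells (500-1,000/well) rested 5 h, then received compounds for 48 h; metabolically active cells were measured by CellTiter-Glo luminescence. Final concentrations spanned up to 46 µM (MIPE, 11-point) or 0.59 nM-46 µM (NPC, 8-point) in primary screens, 11-point in follow-ups.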

[2] = qHTS of pediatric cancer cell lines to identify multiple opportunities for drug repurposing: Primary screen for Rh18 cells (AID 1347102); further: nearly all actives have a fitted effect of over 65% in size; further: potency means the concentration at half of the fitted maximal effect
Method in brief: (§2)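 Cells (500-1,000/well) in growth media were settled 5 h at 37 degrees C, then given compounds for 48 h. Viability was read as CellTiter-Glo luminescence. Primary runs used MIPE at 11 points (0.78 nM-46 µM) and NPC at 8 points (0.59 nM-46 µM); follow-ups used 11 points.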

[3] = qHTS of pediatric cancer cell lines to identify multiple opportunities for drug repurposing: Primary screen for OHS-50 cells (AID 1347103); further: nearly all actives have a fitted effect of over 40% in size; further: potency means the concentration at half of the fitted maximal effect
Method in brief: as §1

[4] = qHTS of pediatric cancer cell lines to identify multiple opportunities for drug repurposing: Primary screen for RD cells (AID 1347104); further: nearly all actives have a fitted effect of over 55% in size; further: potency means the concentration at half of the fitted maximal effect
Method in brief: (§3)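 ATP-based luminescence (CellTiter-Glo) quantifies viability after a 48-hour exposure. Compounds are dosed across 8 or 11 final concentrations; DMSO and 2.3 µM bortezomib serve as controls.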

[5] = qHTS of pediatric cancer cell lines to identify multiple opportunities for drug repurposing: Primary screen for control Hh wild type fibroblast cells (AID 1347106);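 further: series mostly up to about 46 µM; a drop in luminescence marks cytotoxicity and a rise apparent proliferation; nearly all actives have a fitted effect of over 55% in size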
Method in brief: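 Viability after 48 h compound treatment at 37C, 500-1,000 cells/well, read as ATP luminescence with CellTiter-Glo. Primary screens used 11-point (MIPE, 0.78 nM-46 µM) or 8-point (NPC, 0.59 nM-46 µM) final concentrations; follow-up screens used 11-point dilutions.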

[6] = qHTS of pediatric cancer cell lines to identify multiple opportunities for drug repurposing: Primary screen for Rh30 cells (AID 1347107); further: series mostly up to about 46 µM; nearly all actives have a fitted effect of over 75% in size
Method in brief: as §2

[7] = qHTS of pediatric cancer cell lines to identify multiple opportunities for drug repurposing: Primary screen for Rh41 cells (AID 1347108);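 further: series mostly up to about 46 µM; luminescence drop marks cytotoxic hits; nearly all actives have a fitted effect of over 70% in size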
Method in brief: as §3

[8] = qHTS of pediatric cancer cell lines to identify multiple opportunities for drug repurposing: Primary screen for MG 63 (6-TG R) cells (AID 1347105); further: nearly all actives have a fitted effect of over 50% in size; further: potency means the concentration at half of the fitted maximal effect
Method in brief: as §3

[9] = qHTS of pediatric cancer cell lines to identify multiple opportunities for drug repurposing: Confirmatory screen for NB1643 cells (AID 1347109); further: nearly all actives have a fitted effect of over 45% in size
Method in brief: as §2

[10] = qHTS of pediatric cancer cell lines to identify multiple opportunities for drug repurposing: Confirmatory screen for A673 cells (AID 1347110);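 further: potency means the concentration at half of the fitted maximal effect; cells exposed to compound for 48 h before the viability read; nearly all actives have a fitted effect of over 65% in size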
Method in brief: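 A673 cells seeded at 500-1,000 cells/well, rested 5 h, then dosed; primary MIPE 11-point (0.78 nM to 46 µM), NPC (0.59 nM to 46 µM); confirmatory 11-point. CellTiter-Glo luminescence after 48 h.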

SMILES	Potency [1]	Potency [2]	Potency [3]	Potency [4]	outcome [5]	Potency [6]	Potency [7]	Potency [8]	Potency [9]	Potency [10]
Nc1c2c(nc3ccccc13)CCCC2O (stereo not drawn)	inactive	inactive	inactive	inactive	inactive	inactive	inactive	–	–	–
CCCCCN(CCCCC)C(=O)C(CCC(=O)O)NC(=O)c1ccc(Cl)c(Cl)c1 (stereo not drawn)	inactive	inactive	inactive	inactive	inactive	inactive	–	–	–	–
Cc1ccc(Cl)c(Nc2ccccc2C(=O)O)c1Cl	inactive	inactive	inactive	inactive	inactive	inactive	inactive	–	–	–
C[C@H](CS)C(=O)N1CCC[C@H]1C(=O)O	inactive	inactive	inactive	inactive	inactive	inactive	inactive	–	–	–
CC(C)NCC(O)c1cc(O)cc(O)c1 (stereo not drawn)	inactive	inactive	inactive	inactive	inactive	inactive	–	–	–	–
CC(=O)OC(C)C[N+](C)(C)C (stereo not drawn)	inactive	inactive	inactive	inactive	inactive	inactive	–	–	–	–
CCn1cc(C(=O)O)c(=O)c2cc3c(cc21)OCO3	inactive	inactive	inactive	inactive	inactive	inactive	inactive	inactive	–	–
N[C@@H](COP(=O)(O)O)C(=O)O	inactive	inactive	inactive	inactive	inactive	inactive	inactive	inactive	–	–
C[N+](C)(C)CCCCCCCCCC[N+](C)(C)C	inactive	inactive	inactive	inactive	inactive	inactive	inactive	inactive	–	–
FC(F)(F)c1ccccc1-n1ccnc1	inactive	inactive	inactive	inactive	inactive	inactive	–	–	–	–
O=C(O)CN(CCN(CC(=O)O)CC(=O)O)CCN(CC(=O)O)CC(=O)O	inactive	inactive	inactive	inactive	inactive	inactive	inactive	inactive	–	–
CCO/C([O-])=N/c1c[n+](N2CCOCC2)no1	inactive	inactive	inactive	inactive	inactive	inactive	inactive	–	–	–
CC(C)(C)NCC(O)c1cc(O)cc(O)c1 (stereo not drawn)	inactive	inactive	inactive	inactive	inactive	inactive	inactive	inactive	–	–
CCCOc1ccccc1-c1nc2n[nH]nc2c(=O)[nH]1	inactive	inactive	inactive	inactive	inactive	inactive	–	–	–	–
CCCCNC(=O)NS(=O)(=O)c1ccc(C)cc1	inactive	inactive	inactive	inactive	inactive	inactive	inactive	inactive	–	–
CC1=NS(=O)(=O)c2cc(Cl)ccc2N1	inactive	inactive	inactive	inactive	inactive	inactive	–	–	–	–
O=c1[nH]c(=O)n([C@H]2C[C@H](O)[C@@H](CO)O2)cc1Br	inactive	inactive	inactive	inactive	inactive	inactive	inactive	inactive	–	–
O=C(O)CCCCCCCC(=O)O	inactive	inactive	inactive	inactive	inactive	inactive	–	–	–	–
Cc1cccc(C)c1NC(=O)C(C)N (stereo not drawn)	inactive	inactive	inactive	inactive	inactive	inactive	inactive	inactive	–	–
NC(=O)N1c2ccccc2C=Cc2ccccc21	inactive	inactive	inactive	inactive	inactive	inactive	inactive	inactive	–	–
COC(=O)[C@@H](N)Cc1ccc(O)c(O)c1	inactive	inactive	inactive	inactive	inactive	inactive	inactive	inactive	–	–
c1ccc2c(c1)CCCC2C1=NCCN1 (stereo not drawn)	inactive	inactive	inactive	inactive	inactive	inactive	inactive	inactive	–	–
CC(=O)[C@]1(O)Cc2c(O)c3c(c(O)c2[C@@H](O[C@H]2C[C@H](N)[C@H](O)[C@H](C)O2)C1)C(=O)c1ccccc1C3=O	0.55 µM (active)	0.422 µM (active)	1.1 µM (active)	1.06 µM (active)	–	inactive	–	2.11 µM (active)	–	–
Brc1c(NC2=NCCN2)ccc2nccnc12	inactive	inactive	inactive	inactive	inactive	inactive	–	–	–	–
COc1ccc(CN(CCN(C)C)c2ccccn2)cc1	inactive	inactive	inactive	inactive	inactive	inactive	inactive	inactive	–	–

SMILES	Potency [1]	Potency [2]	Potency [3]	Potency [4]	outcome [5]	Potency [6]	Potency [7]	Potency [8]	Potency [9]	Potency [10]
C[N+](C)(C)CCOC(=O)CCC(=O)OCC[N+](C)(C)C	inactive	inactive	inactive	inactive	inactive	inactive	inactive	–	–	–
CC(N=C(NC#N)Nc1ccncc1)C(C)(C)C (stereo not drawn)	inactive	inactive	–	inactive	inactive	inactive	inactive	–	–	–
CC(C)NNC(=O)c1ccncc1	inactive	inactive	inactive	inactive	inactive	inactive	inactive	–	–	–
CN/C(=C\[N+](=O)[O-])NCCSCc1ccc(CN(C)C)o1	inactive	inactive	inactive	–	inactive	inactive	–	–	inactive	5.22 µM (active)
Cc1scc2c1N(C(=O)CN1CCN(C)CC1)c1ccccc1NC2=O	inactive	inactive	–	inactive	inactive	inactive	inactive	–	–	–
c1cnc(N2CCN(Cc3ccc4c(c3)OCO4)CC2)nc1	inactive	inactive	inactive	inactive	inactive	inactive	inactive	–	–	–
CN(C)CCN(Cc1cccs1)c1ccccn1	inactive	inactive	–	inactive	inactive	inactive	inactive	–	–	–
CN(C(=O)CCCOc1ccc2[nH]c(=O)ccc2c1)C1CCCCC1	–	inactive	21.9 µM (active)	inactive	inactive	inactive	–	inactive	–	–
O=C1NCN(c2ccccc2)C12CCN(CCCC(c1ccc(F)cc1)c1ccc(F)cc1)CC2	13.8 µM (active)	–	15.5 µM (active)	26.6 µM (active)	inactive	–	–	–	–	–
CN(C)CCCN1c2ccccc2Sc2ccc(C(F)(F)F)cc21	4.9 µM (active)	–	24.6 µM (active)	–	inactive	inactive	inactive	inactive	–	–
CCCCNc1ccc(C(=O)OCCN(C)C)cc1	inactive	inactive	–	inactive	inactive	inactive	–	inactive	–	–
COCCCC/C(=N\OCCN)c1ccc(C(F)(F)F)cc1	inactive	inactive	–	–	inactive	inactive	inactive	inactive	–	–
Cc1ccc(/C(=C\CN2CCCC2)c2ccccn2)cc1	inactive	inactive	–	inactive	inactive	inactive	–	–	–	–
Nc1nc(N)c2nc(-c3ccccc3)c(N)nc2n1	13.8 µM (active)	inactive	–	23.7 µM (active)	inactive	–	inactive	inactive	–	–
CNCCC(Oc1ccccc1OC)c1ccccc1 (stereo not drawn)	inactive	inactive	–	inactive	inactive	inactive	–	inactive	–	–
CCOC(=O)C1=C(C)NC(C)=C(C(=O)OC)C1c1cccc([N+](=O)[O-])c1 (stereo not drawn)	inactive	inactive	–	inactive	inactive	inactive	inactive	–	–	–
CCCCOCCOCCOCc1cc2c(cc1CCC)OCO2	inactive	inactive	–	inactive	inactive	inactive	inactive	–	–	–
CCN(CC)CCOCCOC(=O)C1(c2ccccc2)CCCC1	inactive	inactive	–	–	inactive	inactive	inactive	inactive	–	–
C[C@]12CCC(=O)C=C1CC[C@@H]1[C@@H]2CC[C@@]2(C)[C@H]1CC[C@]2(O)C(=O)CO	inactive	inactive	–	inactive	inactive	inactive	–	inactive	–	–
CC(C)(C)c1ccc(C(=O)CCCN2CCC(OC(c3ccccc3)c3ccccc3)CC2)cc1	19.5 µM (active)	–	15.5 µM (active)	21.1 µM (active)	inactive	–	–	–	–	–
CN=C(NC#N)NCCSCc1nc[nH]c1C	inactive	inactive	inactive	inactive	inactive	inactive	inactive	–	–	–
CN(C)C/C=C(/c1ccc(Br)cc1)c1cccnc1	inactive	inactive	–	inactive	inactive	inactive	–	–	–	–
NC(=O)c1ncn([C@@H]2O[C@H](CO)[C@@H](O)[C@H]2O)c1O	inactive	inactive	inactive	inactive	inactive	inactive	inactive	–	–	–
CCN1CCc2nc(N)oc2CC1	inactive	inactive	inactive	inactive	inactive	inactive	inactive	–	–	–
O=C1CC2(CCCC2)CC(=O)N1CCCCN1CCN(c2ncccn2)CC1	inactive	inactive	inactive	inactive	inactive	inactive	inactive	–	–	–

SMILES	Potency [1]	Potency [2]	Potency [3]	Potency [4]	outcome [5]	Potency [6]	Potency [7]	Potency [8]	Potency [9]	Potency [10]
C#CCN(C)CCCOc1ccc(Cl)cc1Cl	inactive	inactive	–	inactive	inactive	inactive	inactive	inactive	–	–
Cc1cc(C)c(/C=C2\C(=O)Nc3ccccc32)[nH]1	inactive	inactive	15.5 µM (active)	inactive	inactive	inactive	inactive	–	–	–
C(=C\c1ccccc1)/CN1CCN(C(c2ccccc2)c2ccccc2)CC1	inactive	inactive	27.6 µM (active)	–	inactive	inactive	inactive	–	–	–
CCCN1C[C@H](CSC)C[C@@H]2c3cccc4[nH]cc(c34)C[C@H]21	inactive	inactive	–	inactive	inactive	inactive	inactive	inactive	–	–
NC/C=C/C(=O)O	inactive	inactive	inactive	inactive	inactive	inactive	inactive	–	–	–
Nc1ncn([C@@H]2O[C@H](CO)[C@@H](O)[C@H]2O)c(=O)n1	8.71 µM (active)	–	24.6 µM (active)	8.41 µM (active)	–	inactive	–	inactive	–	–
CN(C)CC[C@@H](c1ccc(Br)cc1)c1ccccn1	inactive	inactive	–	inactive	inactive	inactive	inactive	inactive	–	–
OCCN1CCN(CCCN2c3ccccc3C=Cc3ccccc32)CC1	inactive	inactive	–	–	inactive	inactive	inactive	inactive	–	–
CN(C)[C@@H]1C(=O)C(C(N)=O)=C(O)[C@@]2(O)C(=O)C3=C(O)c4c(O)ccc(Cl)c4[C@@H](O)[C@H]3C[C@@H]12	–	inactive	inactive	inactive	inactive	inactive	inactive	inactive	–	–
CC1=C(C)C(=O)C(CCCCC#CCCCC#CCO)=C(C)C1=O	–	inactive	21.9 µM (active)	inactive	inactive	inactive	–	inactive	–	–
C[C@]12CC[C@@H]3c4ccc(O)cc4C[C@@H](CCCCCCCCCS(=O)CCCC(F)(F)C(F)(F)F)[C@H]3[C@@H]1CC[C@@H]2O (stereo partly drawn)	inactive	inactive	–	inactive	inactive	inactive	inactive	inactive	inactive	11.7 µM (active)
COC(=O)[C@H]1[C@H]2C[C@@H]3c4[nH]c5cc(OC)ccc5c4CCN3C[C@H]2C[C@@H](OC(=O)c2cc(OC)c(OC)c(OC)c2)[C@@H]1OC	–	inactive	–	–	inactive	inactive	–	–	–	–
CN1CCN(C2=Nc3ccccc3Oc3ccc(Cl)cc32)CC1	–	inactive	–	inactive	inactive	inactive	inactive	inactive	–	–
COc1ccc2c(c1OC)C(=O)O[C@@H]2[C@H]1c2c(cc3c(c2OC)OCO3)CCN1C	–	inactive	inactive	inactive	inactive	inactive	inactive	–	–	–
CCCC(C(=O)OCCN(CC)CC)(c1ccccc1)c1ccccc1	–	–	30.9 µM (active)	29.9 µM (active)	inactive	–	–	–	–	–
CCCCCCCC/C=C\CCCCCCCC(=O)NCc1ccc(O)c(OC)c1	–	inactive	–	inactive	inactive	inactive	–	inactive	–	–
CN(C)CC/C=C1\c2ccccc2COc2ccccc21	–	–	–	–	inactive	inactive	–	inactive	–	–
CCN(CC)CCCN(c1ccccc1)C1Cc2ccccc2C1	–	inactive	–	–	inactive	inactive	–	inactive	–	–
COc1ccc(CCN(C)CCCC(C#N)(c2cc(OC)c(OC)c(OC)c2)C(C)C)cc1OC (stereo not drawn)	–	inactive	–	inactive	inactive	inactive	–	–	–	–
Cc1nc2sccn2c(=O)c1CCN1CCC(=C(c2ccc(F)cc2)c2ccc(F)cc2)CC1	–	inactive	27.6 µM (active)	–	inactive	inactive	–	inactive	–	–
CCNC(=O)N1CCN(CCCC(c2ccc(F)cc2)c2ccc(F)cc2)CC1	–	inactive	–	inactive	inactive	inactive	–	–	–	–
COCC(=O)O[C@]1(CCN(C)CCCc2nc3ccccc3[nH]2)CCc2cc(F)ccc2[C@@H]1C(C)C	–	–	21.9 µM (active)	26.6 µM (active)	inactive	–	–	21.1 µM (active)	–	–
CCc1cccc(N(C)C(N)=Nc2cccc3ccccc23)c1	–	–	15.5 µM (active)	–	inactive	inactive	–	–	–	–
CCOC(=O)C1=C(C)NC(C)=C(C(=O)OC)C1c1cccc(Cl)c1Cl (stereo not drawn)	–	inactive	–	inactive	inactive	inactive	–	–	–	–
